# “And” between values parts separate entries of the source, which are not always exact repeats. Equal entries are not always repeated. The campaign covered roughly 290,000 compounds. About 1,800 (0.62%) were called active. No stated cut-off is given here; in the data, active means inhibition above about 50%; inactive means the rest. The full list was thinned out, with actives kept by preference. The source holds several records for some structures; these can differ, active in one and inactive in another.
# Test: inhibition of NOD2-driven NF-kB reporter – cell-based, luminescence, uHTS, HEK293 (AID 1566)
# Conditions: HEK293 NOD2/NF-kB luciferase reporter, at 4 µM, stronger effect = higher value
row,SMILES,inhibition
1,CCN1C=CC(=C2C(=O)c3ccccc3C2=O)C=C1,54.1% (active)
2,CCN=C1NN=C(c2cc(C)n(Cc3ccco3)c2C)CS1,82.2% (active)
3,C=CCn1c(-c2cc3cccc(OC)c3o2)n[nH]c1=S,-1.5% (inactive)
4,COCC(=O)Nc1nc2ccc(C)cc2s1,-98.9% (inactive)
5,O=C(Nc1ccccc1)Nc1cccc(C(F)(F)F)c1,-38.6% (inactive)
6,COc1ccc(NC(=O)c2cc([N+](=O)[O-])ccc2N2CCCC2)cc1,7.4% (inactive)
7,Cc1cccnc1CCNC(=O)c1ccc(OC2CCN(Cc3ccccn3)CC2)cc1,2.1% (inactive)
8,Cc1ccc2nc(-c3ccccc3)cn2c1,26.7% (inactive)
9,c1ccc(COCCC2CO2)cc1 (stereo unspecified),-8.4% (inactive)
10,CCc1ccc(-c2nnn(CCC(=O)OC)n2)cc1,54.4% (active)
11,CC1(C)C2CCC1(CS(=O)(=O)NC1CCCC1)C(=O)C2 (stereo unspecified),17.9% (inactive)
12,Cc1cc(NC(=O)CSc2nnnn2C)n(-c2ccccc2)n1,6.4% (inactive)
13,Cc1onc(-c2ccccc2)c1NC(=O)N(CCC(=O)O)Cc1ccccc1,15.3% (inactive)
14,CC(C)CNC(=O)c1cccc(C(=O)NCC(C)C)c1,7.3% (inactive)
15,Cc1nn(-c2ccccc2)c(Cl)c1/C=N/NC(=O)OC(C)(C)C,-73.9% (inactive)
16,CC(=O)Nc1ccc(OS(=O)(=O)c2ccc(Cl)cc2)cc1,12.5% (inactive)
17,Cn1nnc2cc(C(=O)NCc3ccc4c(c3)OCO4)ccc21,-37.1% (inactive)
18,CC(C)Cc1ccc(C(C)C(=O)Nc2ccccc2O)cc1 (stereo unspecified),22.9% (inactive)
19,CCCCCN1C=CC(=C2C(=O)c3ccccc3C2=O)C=C1,73.5% (active)
20,O=C(Oc1ccccc1C(=O)Nc1ccccc1)c1ccc(Br)c([N+](=O)[O-])c1,-12.7% (inactive)
21,COC(=O)c1ccc(NC(=O)c2ccc3nsnc3c2)cc1,-7.1% (inactive)
22,Cc1ccc(NC(=O)c2ccc3ccccc3n2)cc1S(=O)(=O)N(C)C,-57.9% (inactive)
23,Cc1ccc(-c2nc(-c3ccccn3)no2)cc1Cl,47.8% (inactive)
24,O=C(NC1=C(Nc2ccc(F)cc2)C(=O)c2ccccc2C1=O)c1ccc(Cl)cc1,-10.9% (inactive)

row,SMILES,inhibition
1,COC(=O)Cc1cc(=O)[nH]c(Nc2nc3ccccc3o2)n1,-8.6% (inactive)
2,CSc1ccc(C2N=C(c3ccccc3)NO2)cc1 (stereo unspecified),-83.4% (inactive)
3,O=C(CN1CCc2ccccc2C1)Nc1cc(S(=O)(=O)N2CCOCC2)ccc1N1CCOCC1,-2.4% (inactive)
4,CCOC(=O)c1nc2sc3c(c2c(=O)[nH]1)CCCC3,55.1% (active) and 4.8% (inactive)
5,O=[N+]([O-])c1cccc2ccc(/C=C/c3cccc(Br)c3)nc12,-19% (inactive)
6,O=C(CSc1nn(-c2ccc(F)cc2)c(=S)s1)N1CCN(C(=O)c2ccco2)CC1,4.8% (inactive)
7,CN(C)C(=O)C(OC(=O)c1ccc2c(c1)CCCC2)c1ccccc1 (stereo unspecified),90.9% (active)
8,OCCN1CCN(Cc2cc(Cl)c3cccnc3c2O)CC1,-47.1% (inactive)
9,COc1ccc(N(CC(=O)N/N=C/c2ccc(N(C)C)cc2)S(=O)(=O)c2ccccc2)cc1,-57% (inactive)
10,COc1ccc(N2C(N)=NC(N)=NC2(C)C)cc1,-2.7% (inactive)
11,O=C(NCCSCc1ccc(Cl)cc1)c1cccs1,6.3% (inactive)
12,Cc1cc(C(=O)COC(=O)c2ccc(O)cc2)c(C)n1CC1CCCO1 (stereo unspecified),-113% (inactive)
13,O=C(Nc1nc2cc3c(cc2s1)OCCO3)c1cccc(N2C(=O)CCC2=O)c1,-37.4% (inactive)
14,CN(C(=O)COc1ccccc1C(=O)NCCc1ccccc1)c1ccccc1,-25.8% (inactive)
15,CCC(=O)OCn1nnc2ccccc2c1=O,7.6% (inactive)
16,CC(=O)Oc1cccc(NC(=O)c2ccc3c(c2)C(=O)N(CC(C)C)C3=O)c1,-7.8% (inactive)
17,N#Cc1c(-c2ccccc2)nc(SCc2ccc(Cl)cc2)[nH]c1=O,24.8% (inactive)
18,COCCn1c(C)cc(C(=O)COC(=O)c2ccccc2Br)c1C,68.7% (active)
19,O=C(CCCn1c(=S)[nH]c2cc3c(cc2c1=O)OCO3)N1CCN(c2ccccc2)CC1,12.2% (inactive)
20,CCCc1n(CC(O)COCC2CC=CCC2)c2ccccc2[n+]1C (stereo unspecified),5.7% (inactive)
21,O=C(O)c1ccccc1C(=O)c1ccc(Oc2ccccc2)cc1,-0.9% (inactive)
22,COc1ccc(NC(=O)CSc2ncnc3c2sc2ccccc23)c(OC)c1,-3.6% (inactive)
23,COC(=O)C1CC(Cl)CN1c1ncc(C(F)(F)F)cc1Cl (stereo unspecified),17.1% (inactive)
24,O=C(CC1C(=O)NCCN1Cc1ccccc1)NCCCOc1cccnc1 (stereo unspecified),9.1% (inactive)

row,SMILES,inhibition
1,O=C1c2ccccc2C(=O)c2c1oc(C(F)(F)F)c2C(=O)c1ccccc1,77.4% (active)
2,O=C(CC(Nc1ccccc1Cl)C(=O)O)c1ccccc1 (stereo unspecified),-21.4% (inactive)
3,Cc1ccc(-n2c(C)cc(/C=N/NC(=O)c3ccncc3)c2C)c(C)c1,7% (inactive)
4,Cc1cc(NC(=O)CSc2nnc(CNC(=O)c3c(F)cccc3F)o2)no1,-3.4% (inactive)
5,Cc1cccc2cc(CN(Cc3ccco3)C(=O)Nc3cccc(C#N)c3)c(Cl)nc12,55.3% (active)
6,CC1C(=O)N(Cc2ccccc2)c2ccccc2N1C(=O)c1ccccc1 (stereo unspecified),13.9% (inactive)
7,C=CCc1ccccc1OCC(=O)NNC(=S)NCc1ccccc1,64.8% (active)
8,Cc1oc(-c2ccc(Cl)cc2)nc1CN1CCCC(C(=O)N2CCN(C(=O)c3ccco3)CC2)C1 (stereo unspecified),50% (active)
9,CC1(C)CC(NC(=O)c2cccc3ccccc23)CC(C)(C)N1,-1.7% (inactive)
10,COc1ccc(/C=C/c2c(-c3ccc(OC)cc3)oc3ccc(-c4ccc(OC)cc4)cc23)cc1,4.5% (inactive)
11,Cc1cnc(C(=O)Nc2ccc(N3CCOCC3)cc2)cn1,-3.6% (inactive)
12,CC(=O)O/N=C/c1c(Cl)n(C)c2ccccc12,-6.2% (inactive)
13,CCO[C@@H]1OC(C(=O)NCc2ccccc2)=C[C@H](c2ccc(Br)cc2)[C@H]1CCCO,-1.4% (inactive)
14,CC1(C)CC(N2CCCCC2)=CC(=[N+]2CCCCC2)C1,44.9% (inactive)
15,Nc1ccc(-c2nc3ccc(N)cc3[nH]2)cc1,-7% (inactive)
16,COc1ccc(NC(=O)CS(=O)(=O)c2cn(CC(=O)N3CCCC3)c3ccccc23)c(OC)c1,-10.2% (inactive)
17,O=c1c(Cl)c(N2CCOCC2)cnn1-c1nc2ccccc2[nH]1,-110% (inactive)
18,Fc1ccc(NC(=S)Nc2cc(Cl)ccc2Cl)cc1,-16.8% (inactive)
19,O=C(COC(=O)c1cccnc1Cl)c1ccc(Cl)cc1Cl,9.1% (inactive)
20,CCOc1ccc(N(C)c2ccc(/C=C3/SC(=S)NC3=O)cc2)cc1,-2.9% (inactive)
21,Cc1ccc(-c2noc(C3CCCN(C(=O)c4ccc(Cl)cc4)C3)n2)o1 (stereo unspecified),-1.8% (inactive)
22,CCC/C(=N\NC(=O)CNC(=O)/C=C/c1ccco1)c1ccccc1,6.6% (inactive)
23,O=S(=O)(Nc1nc2ccccc2nc1Nc1ccc2c(c1)OCO2)c1ccccc1,26% (inactive)
24,S=c1[nH]nc(-c2ccc(Cl)cc2)n1/N=C/c1cccs1,-8.1% (inactive)

row,SMILES,inhibition
1,Cc1c(/C(O)=C2/C(=O)C(=O)N(CCN3CCOCC3)C2c2ccccn2)cnn1-c1ccccc1 (stereo unspecified),56.8% (active)
2,COc1ccccc1/C=C/C(C)=O,-13.4% (inactive)
3,CNC(=S)N/N=C/c1c(C)c(C(=O)c2ccc(F)cc2)n2ccccc12,25.2% (inactive)
4,Cc1ccccc1C(=O)Nc1ccc(N2CCN(C(=O)c3ccco3)CC2)cc1,3.9% (inactive)
5,COc1ccc(-c2cnc(N)nc2-c2ccc(OCc3ccccc3)cc2O)cc1,-4.2% (inactive)
6,Cc1[nH]nc(N)c1-c1ccc(Cl)cc1,14.7% (inactive)
7,COc1ccc(OC)c(NC(=O)CCCC(=O)NC2CCCCC2)c1,10.6% (inactive)
8,Cc1csc(Nc2ccccc2C(F)(F)F)n1,-3.5% (inactive)
9,Cc1noc(C)c1C(=O)NCc1ccccc1,16.6% (inactive)
10,C=CCNC(=O)NC(=O)Cn1c(=O)c2c(ncn2CC)n(Cc2ccccc2)c1=O,17.8% (inactive)
11,COc1ccc(Nc2cc(Nc3ccccc3)ncn2)cc1,-87% (inactive)
12,Cc1ccccc1C(=O)Oc1cc(N)n(S(=O)(=O)c2ccccc2)n1,5.8% (inactive)
13,O=C(Nc1ccc(C(=O)OC2CCCCC2)cc1)c1ccncc1,61.2% (active)
14,Cc1nc2ccc(NS(=O)(=O)c3ccc(F)cc3)cc2s1,12.4% (inactive)
15,O=C(c1ccccc1)N1CCN(CCc2ccccn2)CC1,-11.9% (inactive)
16,CNC(C)C#Cc1ccc2c(=O)c3c(OC)cccc3oc2c1 (stereo unspecified),-33.5% (inactive)
17,Cc1ccccc1-n1c(C)cc(/C=N/Nc2ccc([N+](=O)[O-])cn2)c1C,-29.9% (inactive)
18,CC(=O)CSc1nnc(Cc2ccc([N+](=O)[O-])cc2)o1,9.2% (inactive)
19,CCN(CC)CCNC(=O)c1cccc(NC(=O)C(=O)c2ccccc2NC(C)=O)c1,3.6% (inactive)
20,Cc1sc2ncnc(N3CCN(Cc4ccccc4)CC3)c2c1-c1ccccc1,-9.7% (inactive)
21,c1ccc(-c2csc3nnc(SCc4ccc5c(c4)OCCO5)n23)cc1,33.7% (inactive)
22,Cn1c(=O)c2c(nc(Oc3ccccc3)n2C)n(C)c1=O,4.8% (inactive) and 12.7% (inactive)
23,O=S(=O)(Nc1cc(Sc2ncn[nH]2)c(O)c2ccccc12)c1ccccc1,19% (inactive)
24,COc1cc(C(=O)OCC(=O)N2CCCCC2C)ccc1OCc1c(C)noc1C (stereo unspecified),-27.2% (inactive)

# Source: PubChem BioAssay AID1566 (Sanford-Burnham Center for Chemical Genomics, 2009)
